From PubChem
The list is not random: actives were taken first. Their share in the collection is about 11%.
Luciferase inh: blocks purified firefly luciferase enzyme activity; 76,000 compounds, 2.5% hits; P08659; purified P. pyralis luciferase, luminescence, biochemical; Potency, µM (series often up to 115 µM), hits mostly inhibitors; note: nearly all actives have a fitted effect of over 65% in size
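Purified P. pyralis luciferase (10nM final) in 50mM Tris acetate pH 7.5, 10mM Mg acetate, 0.01% Tween-20, 0.05% BSA with 10uM D-luciferin and 10uM ATP. Compounds titrated qHTS. Luminescence imaged on CCD.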
HEK293 tox: HEK 293 cell cytotoxicity | HEK 293 viability, ATP luminescence (CellTiter-Glo), 48-72 h | Potency, µM (doses to about 115 µM), actives largely listed as inhibitors | 94,000 compounds, 6.6% hits | AID 1345083; note: nearly all actives have a fitted effect of over 60% in size
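ATP-coupled CellTiter-Glo luminescence served as viability read-out, recorded 10 min after reagent addition at room temperature. HEK 293 cells, 250 cells/well, had been incubated with pintool-transferred compound for 48 or 72 hr at 37 degree Celsius.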
hNpr1 antagonist: blocks ANP-stimulated signaling of human Npr1 receptor. P16066. HEK293 hNpr1 GloSensor cGMP, ANP-stimulated luminescence. Potency, µM (series often up to 46.3 µM), usual class: inhibitors. 76,000 compounds, 1.6% hits; calls by dose curve; note: nearly all actives have a fitted effect of over 60% in size
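HEK293 cells stably expressing human Npr1 and cGMP GloSensor pGS-40F, loaded 2 h with 2% GloSensor reagent, given compound 30 min at room temperature. Luminescence read before and 20 min after 0.1 nM hNppA.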
3T3 cytotox: kills NIH 3T3 cells | NIH 3T3 viability, CellTiter-Glo ATP luminescence, 48-72 h | 94,000 compounds, 4.3% hits | Potency, µM (series often up to 96.7 µM), hits mostly inhibitors; note: nearly all actives have a fitted effect of over 55% in size
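First NIH 3T3 cells are plated at 400 cells/well; next compound is pinned in; then plates incubate 48 or 72 hr at 37 °C; finally CellTiter-Glo is added and luminescence read after 10 min.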
A number is an active result; 0 = inactive; ? = inconclusive; - = no result given. Unless noted, calls come from the whole dose curve; as a rule, active = well fitted curve in the direction sought with a large enough effect; inconclusive = small, poorly fitted or top-dose-only effect, or another doubt; inactive = no such curve, though single readings can be large; an effect the other way counts as inactive or inconclusive.

SMILES	Luciferase inh	HEK293 tox	hNpr1 antagonist	3T3 cytotox
COc1ccc2nc3n(c2c1)[C@@H](CNS(=O)(=O)Cc1ccccc1)COC3	0	?	0	89.1µM
O=C(c1ccc(Cl)nc1)N1CCC(C(=O)N2CCC(c3nc4ncccc4[nH]3)C2)CC1 (centres undefined)	-	0	-	0
COc1ccc(Cn2c(C3CCN(C(=O)C(C)c4ccccc4)CC3)n[nH]c2=O)cc1 (centres undefined)	0	0	0	0
O=C(NCc1ccc(Cl)cc1)c1c[nH]c2ncccc12	28µM	?	0	?
Cn1cc(-c2ccccc2)c2nc(COc3ccc(Cl)cc3)cn2c1=O	0	?	0	50.1µM
CCOC(=O)[C@@H]1CN(C(=O)c2cccc(C#N)c2)[C@H]2c3ccccc3O[C@@H]12	-	?	-	0
Cc1ccc(-c2cc3c(=O)n(CCNC(=O)Cc4cccc(F)c4)ccn3n2)cc1C	3.55µM	0	?	?
CCN1c2cc(C(=O)Nc3cc(C)cc(C)c3)ccc2C(=O)N2CCCC21 (centres undefined)	0	?	0	?
O=C(c1nccc2ccccc12)N1CCC(n2cc(-c3nc(-c4ccccc4)no3)nn2)C1 (centres undefined)	45µM	28µM	?	?
O=C(CNC(=O)c1ccc(-c2cnc3ccccc3c2)cc1)NCc1ccc(F)cc1	-	?	-	0
Cc1ccc(OCCC2CCN(C(=O)c3cc(CN4CCOCC4)on3)C2)cc1 (centres undefined)	0	79µM	?	0
COc1ccc(C(=O)NCCC2CCN(C(=O)Nc3ccc(C)c(F)c3)CC2)cc1	3.55µM	0	0	?
CN1CCN(c2cc(=O)c3ccnc(NCc4ccccc4)c3o2)CC1	0	0	0	?
O=C1CC2(CCN(Cc3cccc4ccccc34)CC2)Oc2ccccc21	0	35.5µM	0	?
COCCNc1ncc(-c2ccc(NC(C)=O)cc2)c2c1OCC2	0	?	0	?
CS(=O)(=O)c1ccc(O[C@H]2COCCN(Cc3ccc(-c4ccccc4)cc3)C2)cc1	0	25.1µM	?	?
COc1ccc(F)cc1-c1cccc(COc2ccc3c(cnn3CC[S+](C)(=O)[O-])c2)c1	0	?	?	?
Cn1cccc1C(=O)N1CCC(N2C(=O)C3(CCCC3)C2c2ccccc2)CC1 (centres undefined)	0	45µM	0	0
CC(C)n1cnnc1-c1nn(C)c2c1CN(C(=O)c1nn(C)c3ccccc13)CC2	0	0	0	0
Cn1cccc1CN1CCC(N2Cc3ccccc3C2=O)CC1	-	0	-	0
COC(=O)N1CCc2nc(C)nc(-c3ccc(OC)cc3)c2C1	-	0	-	0
CC(=O)N[C@H]1C[C@@H](c2nc(-c3ccc4c(c3)OCO4)no2)N(C)C1	0	0	0	0
O=C(NCc1ccc2c(c1)OCO2)c1ccc2nnc(C3CCOCC3)n2c1	-	0	-	0
CN1CCC2(C1)CN(Cc1ccccc1)c1ccc(C(=O)NCC3CC3)cc12 (centres undefined)	0	112µM	0	?
CC1=C[C@@H](CN2CCC(CO)CC2)[C@H](C(C)C)C[C@H]1Cc1nnc(-c2cccnc2)o1	0	?	0	0
SMILES	Luciferase inh	HEK293 tox	hNpr1 antagonist	3T3 cytotox
CCOc1cccc(CN2CCCC(COc3ccccc3C(=O)N3CCCC3)C2)c1 (centres undefined)	0	?	0	0
CC(C)N1C[C@H](O)C[C@H]1c1nnc2n1CCN(C(=O)c1cccn1C)CC2	0	0	0	0
Cc1ccc(CN(C(=O)c2ccco2)c2ccc(CC(=O)NCc3ccccc3)cc2)cc1	0	35.5µM	0	?
CCCNC(=O)Cc1ccc(N(Cc2ccc(C)cc2)C(=O)c2ccco2)cc1	0	?	0	0
CCCC(=O)N1Cc2ccccc2CC2(CCCN(CCC)C2)C1 (centres undefined)	-	?	-	0
CC(C)n1cc(CN2CCOCCNC(=O)CC2)c2ccccc21	0	?	0	?
O=C(Nc1ccc2c(N3CCCC3)ncnc2c1)c1ccccc1Br	0	8.9µM	0	?
Cc1ccc(-c2cccc(CN3CCCC3C(=O)N3CCC(C#N)CC3)c2)cc1Cl (centres undefined)	-	40µM	-	32µM
CN(CCc1noc(C2CN(Cc3ccc(Cl)c(F)c3)C2)n1)S(C)(=O)=O	0	39.8µM	0	?
COc1ccccc1-c1cccc(C(=O)N2CCC[C@H]2C(=O)N2CCCCC2)c1	-	0	-	0
c1ccc(-c2cnc([C@@H]3COCCN3Cc3cccnc3)[nH]2)cc1	0	0	0	0
O=C(NCC1CCCCC1)C1CCc2nc(N3CCN(C(=O)C4CCC4)CC3)sc2C1 (centres undefined)	0	0	0	0
O=C(CN1C(=O)NC2(CCOCC2)C1=O)Nc1ccc2c(c1)OCCO2	44.7µM	0	0	0
COc1ccc(-c2cnc([C@@H]3COCCN3C3CCCCC3)[nH]2)cc1	0	32µM	0	?
COc1ccc(NC(=O)c2ccc(Cn3ccn4nc5c(c4c3=O)CCCC5)cc2)cc1OC	0	?	0	?
COc1cncc(N2CC3(COCC(=O)N(Cc4cccc(OC(F)(F)F)c4)C3)C2)c1	0	?	0	?
CC(C)CC(=O)N1CCC(N2C(=O)C3(CCCC3)C2c2ccccc2)CC1 (centres undefined)	0	?	0	45µM
O=C(Nc1cccc(C(F)(F)F)c1)O[C@@H]1CO[C@H]2[C@@H]1OC[C@@H]2n1nnnc1SC1CCCC1	0	?	?	40µM
COc1ccccc1-c1[nH]nc2ncc(-c3cnn(C)c3)nc12	0	35.5µM	0	?
COc1ccc(C(=O)N2CCN(C(=O)c3nnn4c3COC(c3ccc(Cl)cc3)C4)CC2)cc1 (centres undefined)	0	0	0	0
O=C(NCc1ccc(C(F)(F)F)cc1)C1CCN(C(=O)c2ccc(-c3cncnc3)cc2)CC1	-	?	-	18µM
C#CCNC(=O)C[C@@H]1c2nc(NC(=O)c3ccc(C(C)(C)C)cc3)sc2C[C@@H]2[C@](C)(CO)[C@H](O)CC[C@]21C	35.5µM	?	0	31.6µM
O=C1NCCCCCCN(C(=O)CC2CCCCC2)[C@H]2C[C@H](c3nc(Cc4ccccc4)no3)C[C@@H]12	0	?	0	35µM
Cc1cccc(CNC(=O)Cc2ccc(N(Cc3ccccc3)C(=O)c3ccco3)cc2)c1	0	?	0	44.7µM
COc1ccc(F)cc1-c1ccc(CN2CCC(NC(=O)c3ccc(Cl)nc3)C2)cc1 (centres undefined)	-	32µM	-	32µM
COc1cccc(OCc2nc3c(n2Cc2ccccc2)C(=O)N(Cc2cccc(Cl)c2)CCN3)c1	0	25µM	0	?
O=C(NCCc1ccccc1)c1c[nH]c2ncccc12	20µM	0	0	0
O=C(NCc1ccc(C(F)(F)F)cc1)C1CCCN(c2nccc(Nc3ccccc3F)n2)C1 (centres undefined)	-	?	-	32µM
CCNC(=O)c1ccc2c(c1)C1(CCN(CC3CC3)C1)CN2Cc1ccccc1 (centres undefined)	0	?	0	?
